We go through eight compounds from PMC5540273 (PLoS ONE, 2017).

Holding throughout (conditions): concentration: 1 μM, replicates: in singlicate; n = 1
In experiment [1] the test system is AAK1.
Experiment [2] has as its system ABL1-nonphosphorylated.
Experiment [3] deals with ABL1-phosphorylated.
Experiment [4] has as its system ABL2.

Each structure is given as a SMILES string.
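Also: KINOMEscan kinase panel screen.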

In the case of `COC(=O)c1c(-c2ccccc2)c2cc(Br)ccc2c(=O)n1Cc1ccc(NC(=O)CCC(=O)O)cc1`, the “%Inh” value came out at 13% in experiment [1], 38% in experiment [2], 0% in experiment [3] and 18% in experiment [4].

As to `CCS(=O)(=O)c1ccc(OC)c(Nc2ncc(-c3ccc(F)cc3)o2)c1.Cl` [GW591947], the “%Inh” value in experiment [1] stood at 4%; in experiment [2] it was 0%; in experiment [3], 0%; in experiment [4], 0%.

Regarding `Cc1cccc(-c2nc(Nc3ccc4c(cnn4C)c3)c3ccccc3n2)n1` [GW876731], the “%Inh” value in experiment [1], in experiment [2], in experiment [3] and in experiment [4] was 0% each time.

For the compound `CCCC(=O)Nc1n[nH]c2ncc(-c3cccc4ccccc34)cc12` [SB-642057], the “%Inh” value in experiment [1] is reported as 27%; in experiment [2], 0%; in experiment [3], 27%; in experiment [4] it was 11%.

Take `C[C@@H]1CC[C@H](C(=O)NC2CCCCC2)CN1c1cc(-c2ccc3c(N)n[nH]c3c2)nc(N)n1` [GSK2291363]: the “%Inh” value is listed as 55% in experiment [1], 5% in experiment [2], 0% in experiment [3] and 20% in experiment [4].

As for `COc1cccc(C2=C(Nc3cccc(C(=O)O)c3)C(=O)NC2=O)c1` [SB-390770], the “%Inh” value in experiment [1] turned out to be 3%; in experiment [2], 0%; in experiment [3], 0%; in experiment [4], 6%.

For `COc1cc2ncn(-c3cc(OCCCc4ccccc4)c(C(N)=O)s3)c2cc1OC` [GSK205189], the “%Inh” value in experiment [1] was 35%; in experiment [2] it was 0%; in experiment [3], 0%; in experiment [4], 5%.

`Cc1nnc(-c2ccc3ncn(-c4ccc(S(C)=O)cc4)c3c2)o1` (centres unmarked): the “%Inh” value was 0% in experiment [1], 22% in experiment [2], 0% in experiment [3] and 6% in experiment [4].
